Assay outcomes as filed in PubChem BioAssay.
Shn3 3UTR inh = reduces Shn3 3'UTR luciferase signal in osteoblasts. Clone20 osteoblast Shn3 3'UTR firefly luciferase, 24 h. inhibition, % at 12.5 µM. hit rate 0.52% among 360,000. AID 588674;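 active = mean inhibition of at least 75% with every replicate also reaching 75%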;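 note: 0% = median of neutral control wells and 100% = pilot-screen positive control compound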
Jurkat NFkB inh = lowers PMA/ionomycin-induced NF-kB signal in Jurkat cells; AID 435003; PMA/ionomycin-induced NF-kB luciferase reporter, luminescence; hit rate 0.53% among 330,000; inhibition, % at 4 µM; in the data active = inhibition above about 50%
697 NFkB inh = inhibitors of the PMA/ionomycin-induced NF-kB reporter in 697 B cells; 697 B-cell NF-kB luciferase reporter, 16 h; inhibition, % at 4 µM; hit rate 0.33% among 330,000; in the data active = inhibition above about 35%
Calb FLC = C. albicans growth modulation with fluconazole | C. albicans CaCi-2 (fluconazole-resistant clinical isolate) + fluconazole, Alamar Blue growth, 48 h | growth inhibition, % (test concentration not listed) | hit rate 0.57% among 300,000 | AID 1979;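 active = growth inhibition above about 58% in most replicates, limit read from the data, passing the limit was not always enough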;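 note: all wells also contain fluconazole at 8 µg/ml as a sub-toxic cotreatment; 0% = median of DMSO wells and 100% = median of geldanamycin control wells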
Beta cell apopt = beta cell apoptosis inhibition | INS-1E cytokine-induced death, ATP luminescence, 48 h; percent of positive-control rescue, neutral wells zero | protection from apoptosis, % (concentration not given with the values) | hit rate 0.8% among 300,000;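 active = Every replicate reaches about 75%, or at least half do and their mean reaches it too, limit read from the data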;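 note: 0% = cytokine-treated negative control wells and 100% = positive control rescue; higher means more ATP so stronger rescue from cytokine killing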
697 NFkB conf = lowers PMA/ionomycin-induced NF-kB signal in 697 B cells; shares compounds with 697 NFkB inh; 697 B-cell NF-kB luciferase, 16 h; inhibition, % at 4 µM; hit rate 35% among 2,000; in the data active = inhibition mostly above about 28%, no sharp cut-off; inactive = mostly below about 22%
The depositor's hits bear a star. This is a sample that favours compounds with a hit; in the whole collection about 2% have one here.

For COC(=O)c1c(NC2=NS(=O)(=O)c3ccccc32)sc2c1CCC(C(C)(C)C)C2 (stereo unspecified) the results were Shn3 3UTR inh 22.7.
Screening CC(C)n1ncc2c(C(=O)Nc3cccc(C#N)c3)cc(C3CC3)nc21 returned Shn3 3UTR inh 27.5, Jurkat NFkB inh -17.8, 697 NFkB inh -0.9 and Beta cell apopt 12.3.
For Cc1cc(C(=O)Nc2ccc([N+](=O)[O-])cn2)cs1 the results were Shn3 3UTR inh -88.9, Jurkat NFkB inh -82.7, 697 NFkB inh -83.0 and Calb FLC 8.5.
Nc1cc(Cl)nc(N/N=C/c2ccc([N+](=O)[O-])cc2)n1 was read as Shn3 3UTR inh 2.7, Jurkat NFkB inh 1.8, 697 NFkB inh 40.9*, Calb FLC 8.0, Beta cell apopt 10.0 and 697 NFkB conf 11.4.
For O=C(N/N=C/C(Cl)=C/c1ccc([N+](=O)[O-])cc1)C(=O)Nc1ccccc1C(=O)O the results were Shn3 3UTR inh 16.0, Jurkat NFkB inh 9.5, 697 NFkB inh -0.8, Calb FLC 14.9 and Beta cell apopt 1.1.
Screening CCN(CC)S(=O)(=O)c1ccc(N2CCOCC2)c(NC(=O)c2nn(C)c(=O)c3ccccc23)c1 returned Shn3 3UTR inh 26.7.
For Cc1ccc(C2(c3ccc(C)cc3)CC2C(=O)Nc2ccc([N+](=O)[O-])cc2O)cc1 (stereo unspecified) the results were Shn3 3UTR inh 78.0, Jurkat NFkB inh 23.4, 697 NFkB inh 97.3*, Calb FLC -12.6, Beta cell apopt 124.5* and 697 NFkB conf 96.8*.
Screening COc1ccc(N2CCN(C(=O)COC(=O)Cc3c(F)cccc3Cl)CC2)cc1 returned Shn3 3UTR inh -5.3, Jurkat NFkB inh 11.9, 697 NFkB inh 7.9, Calb FLC -6.0 and Beta cell apopt 3.2.
CCC(C)(C)NC(=O)CN(CC1CCCO1)C(=O)CNS(=O)(=O)c1ccccc1 (stereo unspecified) was read as Shn3 3UTR inh -6.8, Jurkat NFkB inh 3.0, 697 NFkB inh 12.5, Calb FLC 11.4 and Beta cell apopt 4.3.
`COCCn1c(C)c(C)c2c(NCCc3ccccc3)ncnc21` gave Shn3 3UTR inh 7.5, Jurkat NFkB inh -77.0, 697 NFkB inh -280.9, Calb FLC -2.7, Beta cell apopt 7.6 and 697 NFkB conf -28.6.
Screening Cc1cc(=O)c2c(=O)[nH][nH]c2[nH]1 returned Shn3 3UTR inh -13.6.
COc1cc(/C=N/NC(=O)c2cccc(NC(=O)c3ccccc3C)c2)ccc1O was read as Shn3 3UTR inh -18.0, Jurkat NFkB inh 0.7, 697 NFkB inh 9.9 and Calb FLC -9.8.
COc1ccc(NS(=O)(=O)c2cc(NC(=O)c3cncc(Br)c3)ccc2OC)cc1 was read as Shn3 3UTR inh 22.9, Jurkat NFkB inh -5.4, 697 NFkB inh 3.4 and Beta cell apopt 3.6.
Screening CC1C(=O)N2CCCc3cc(NC(=O)c4ccccc4Br)cc1c32 (stereo unspecified) returned Shn3 3UTR inh 1.5, Jurkat NFkB inh 16.6, 697 NFkB inh 40.9*, Calb FLC -1.5, Beta cell apopt 0.6 and 697 NFkB conf 22.6.
`CC(=O)c1c(C)[nH]c(C(=O)NC2CCSc3ccccc32)c1C` (stereo unspecified) gave Shn3 3UTR inh 25.9, Jurkat NFkB inh 8.3, 697 NFkB inh -9.2, Calb FLC 22.5 and Beta cell apopt 3.3.
For COc1ccc(CCNC(=O)Cn2c(=O)n(-c3cc(F)ccc3F)c(=O)c3sccc32)cc1OC the results were Shn3 3UTR inh -17.0, Jurkat NFkB inh -2.7, 697 NFkB inh 43.2*, Calb FLC 1.5, Beta cell apopt 3.1 and 697 NFkB conf 17.7.
CCOc1ccc2[nH]c3c(N4CCN(c5ccccn5)CC4)ncnc3c2c1 was read as Shn3 3UTR inh 9.3, Jurkat NFkB inh 0.3, 697 NFkB inh 45.1*, Calb FLC 41.4, Beta cell apopt 14.4 and 697 NFkB conf 27.0.
Screening COC(=O)[C@H](C)NC(=O)Nc1cccc(C(F)(F)F)c1 returned Shn3 3UTR inh -6.8, Jurkat NFkB inh 7.2, 697 NFkB inh 35.6*, Calb FLC -17.4, Beta cell apopt -2.8 and 697 NFkB conf 2.2.
Screening COc1ccc(-c2ccc(OC)c([C@H]3[C@H]4C=CC[C@@H](C)[C@@H]4C(=O)N3Cc3ccccc3)c2)cc1C returned Shn3 3UTR inh 16.7, Jurkat NFkB inh 17.8, 697 NFkB inh 41.6*, Calb FLC 2.0, Beta cell apopt -0.5 and 697 NFkB conf 51.0*.
CCCN1CCC(=NNc2ccc(S(N)(=O)=O)cc2[N+](=O)[O-])CC1 was read as Shn3 3UTR inh -0.3, Jurkat NFkB inh 1.1, 697 NFkB inh 10.5, Calb FLC 4.1 and Beta cell apopt -5.1.
`O=C(/C=C/Nc1ccc(F)cc1Br)c1ccccc1` gave Shn3 3UTR inh -6.9, Jurkat NFkB inh -47.3, 697 NFkB inh -343.5, Calb FLC 4.5, Beta cell apopt 18.4 and 697 NFkB conf -124.0.
O=C(Nc1ccc2c(c1)C(=O)NC2=O)c1ccc(Cl)s1 was read as Shn3 3UTR inh -14.7, Jurkat NFkB inh 1.8, 697 NFkB inh 2.1 and Calb FLC -9.5.
Screening O=C(O)CCC(=O)c1ccc2c(c1)CCCC2 returned Shn3 3UTR inh 27.0, Jurkat NFkB inh 7.2, 697 NFkB inh 35.4*, Calb FLC -2.0, Beta cell apopt -2.3 and 697 NFkB conf -4.2.
Screening O=C(Cc1n[nH]c(=O)c2ccccc12)OCc1c(Cl)cccc1Cl returned Shn3 3UTR inh -17.6, Jurkat NFkB inh -30.7, 697 NFkB inh inactive, Calb FLC 0.7, Beta cell apopt 6.6 and 697 NFkB conf inactive.
COc1ccc(-c2ccc(C(C)=O)cc2)cc1[C@H]1[C@H]2C=CC[C@@H](C)[C@@H]2C(=O)N1Cc1ccccc1 was read as Shn3 3UTR inh 32.9, Jurkat NFkB inh 31.4, 697 NFkB inh 48.2*, Calb FLC 15.0, Beta cell apopt 12.0 and 697 NFkB conf 49.2*.
NC(=O)c1ccc(NC(=O)c2ccc(COc3ccccc3Br)cc2)cc1 was read as Shn3 3UTR inh -4.5, Jurkat NFkB inh -0.5 and 697 NFkB inh -5.6.
`ClCc1nnc(-c2ccccc2)o1` gave Shn3 3UTR inh -11.2, Jurkat NFkB inh 5.0, 697 NFkB inh 35.4*, Calb FLC -1.1, Beta cell apopt -15.3 and 697 NFkB conf 29.4*.
`COc1ccc(CCC(=O)Nc2ccc(S(=O)(=O)Nc3nccc(C)n3)cc2)cc1` gave Shn3 3UTR inh -8.2, Jurkat NFkB inh -4.4, 697 NFkB inh -11.3, Calb FLC -2.3 and Beta cell apopt -2.6.
Cc1cc(C)c(NC(=O)C2CCN(S(C)(=O)=O)CC2)c(C)c1 was read as Shn3 3UTR inh -19.7.
Cc1cccc(/C(N)=N/OC(=O)c2ccc3c(c2)OCO3)c1 was read as Shn3 3UTR inh -28.3, Jurkat NFkB inh -134.4, 697 NFkB inh -294.8, Calb FLC -3.1, Beta cell apopt -0.9 and 697 NFkB conf -237.7.
